In the library only some 3.1% were active in any assay of this set; here they are far more common.
Mtb FBA inh = inhibitors of M. tuberculosis fructose-bisphosphate aldolase; P9WQA3; purified M. tuberculosis FBA, fluorescence read-out; inhibition, % at 1 µM; 360,000 compounds, 2.3% hits; AID 588726; in the data active = inhibition above about 27%;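 note: 0% = vehicle and 100% = reference inhibitor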
Target sequence (P9WQA3 whole entry, looked up): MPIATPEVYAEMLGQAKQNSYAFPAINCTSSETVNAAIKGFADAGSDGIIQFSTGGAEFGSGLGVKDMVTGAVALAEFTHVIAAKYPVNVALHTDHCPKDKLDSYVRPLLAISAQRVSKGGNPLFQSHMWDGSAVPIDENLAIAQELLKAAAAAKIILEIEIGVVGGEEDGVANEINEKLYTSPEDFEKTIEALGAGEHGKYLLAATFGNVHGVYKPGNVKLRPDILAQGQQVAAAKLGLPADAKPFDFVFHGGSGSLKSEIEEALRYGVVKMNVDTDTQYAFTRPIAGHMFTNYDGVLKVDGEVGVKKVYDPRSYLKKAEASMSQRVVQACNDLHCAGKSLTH
GDH-TPI inh = counter-screen for M. tuberculosis FBA inhibitors: GDH-TPI coupled enzymes; GDH-TPI coupled enzyme counterscreen, NADH absorbance; inhibition, % at 4.8 µM; 360,000 compounds, 1.2% hits; in the data active = inhibition above about 30%;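 note: 0% = DMSO wells and 100% = wells lacking the enzyme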
3CLpro inhibitor = SARS-CoV 3CLpro protease inhibition; P0C6X7; recombinant SARS-CoV 3CLpro, quenched FRET peptide cleavage; inhibition, % at 6 µM; 290,000 compounds, 0.14% hits; AID 1706; in the data active = inhibition above about 12%
FadD28 FP inh = M. tuberculosis FadD28 bisubstrate binding inhibition | FadD28 bisubstrate probe binding, fluorescence polarization | AID 588549 | inhibition, % at 12.5 µM | 360,000 compounds, 0.22% hits; in the data active = inhibition above about 8.5%, passing the limit was not always enough
BioA inh = inhibitors of Mycobacterium tuberculosis BioA enzyme; purified M. tuberculosis BioA enzyme, plate reader; inhibition, % at 9.99 µM; 360,000 compounds, 0.096% hits; AID 602481; in the data active = inhibition above about 40%
Numbers without * were called inactive; / = no result shown; + = active, no number.

SMILES | Mtb FBA inh | GDH-TPI inh | 3CLpro inhibitor | FadD28 FP inh | BioA inh
O=C(COC(=O)c1ccc(O)cc1O)Nc1cccc2ccccc12 | -2 | 2 | / | 12* | -1
CC1=CC2=NC(=O)/C(=C\c3cc(C)n(-c4ccccc4)c3C)C(=N)N2O1 | 0 | 7 | 8 | -2 | 10
Cc1ccc(C2CC(=O)NC(SCC(=O)Nc3nccs3)=C2C#N)cc1 (configuration not stated) | -8 | 0 | 1 | 12* | -1
Cc1cccc(NC(=O)CN(C)S(=O)(=O)c2cnc[nH]2)c1 | 1 | 0 | 2 | -3 | 3
CCCCCCCCCC(=O)OCC(O)CO (configuration not stated) | 1 | 3 | 4 | 0 | 1
O=C(C[C@H]1C=C[C@H](NC(=O)C2CCC2)[C@@H](CO)O1)NCC1CC1 | / | / | / | / | -2
O=C(C[C@@H]1CC[C@H]2[C@@H](COC[C@@H](O)CN2Cc2nccs2)O1)NCc1ccc(F)cc1 | / | / | / | / | -1
CNc1cncc(-c2cccc(C(=O)NC3CC3)c2)n1 | + | 23 | / | -1 | -1
CCCCNC(=O)C(C#N)c1nc2ccccc2nc1N1CCCC1 (configuration not stated) | / | / | 3 | / | /
CCOc1ccc(/C=C/C(=O)Nc2ccc(C(N)=O)cc2)cc1OC | 5 | 51* | -1 | -1 | /
C=CCN=C1S/C(=C/c2cccc([N+](=O)[O-])c2)C(=O)N1CC=C | -4 | 20 | -1 | -2 | /
CN1C(=O)C(CC(=O)O)S/C1=N\N=C\c1ccc(O)cc1O (configuration not stated) | -1 | 52* | -5 | 0 | -2
C[C@H](CO)N1C[C@H](C)[C@@H](CN(C)S(C)(=O)=O)Oc2c(NC(=O)Nc3ccc(F)cc3)cccc2C1=O | / | / | / | / | 0
CNCc1sccc1C | 34* | 3 | 4 | 0 | /
CC(CC(=O)Nc1ccc2c(c1)c(=O)n(C)n2-c1ccccc1)c1ccccc1 (configuration not stated) | 13 | 5 | / | -3 | -1
COc1ccc(/C=C/C(=O)Nc2ccc(S(=O)(=O)Nc3onc(C)c3C)cc2)cc1OC | 0 | 37* | 1 | -2 | 1
CC(=O)c1ccc2c(c1)C1C(Cl)C(Sc3ccccc3[N+](=O)[O-])CC1C(C(=O)O)N2 (configuration not stated) | -9 | 14 | -6 | 20* | /
Cc1ccc(Nc2nc(N)c(C#N)c(CC#N)c2C#N)cc1 | -2 | 38* | -1 | -1 | /
Cc1c(C)c2ccc(O[C@@H]3O[C@H](CO)[C@@H](O)[C@H](O)[C@H]3O)c(C)c2oc1=O | 23 | 7 | -1 | 1 | -1
CC(C)C1S/C(=N/N=C/c2ccco2)NC1=O (configuration not stated) | -4 | 57* | 0 | -4 | 0
COc1ccccc1-c1c(C)oc2c(CN3CCOCC3)c(O)ccc2c1=O | + | 9 | -3 | -2 | 0
C[C@@H]1CN([C@@H](C)CO)C(=O)c2cccc(NC(=O)c3ccncc3)c2O[C@H]1CN(C)S(=O)(=O)c1ccc(Cl)cc1 | / | / | / | / | -1
Cc1ccc(S(=O)(=O)c2c(N)n(Cc3ccco3)c3nc4ccccc4nc23)cc1C | 91* | 40* | 2 | -7 | 0
Cc1ccc2nc(C)c(C(=O)N/N=C/c3cccs3)n2c1 | 1 | 37* | 1 | -1 | /
Cc1ccc(S(=O)(=O)N(C)C[C@@H]2Oc3ccc(NC(=O)NC(C)C)cc3C(=O)N([C@H](C)CO)C[C@@H]2C)cc1 | / | / | / | / | -1
SMILES | Mtb FBA inh | GDH-TPI inh | 3CLpro inhibitor | FadD28 FP inh | BioA inh
O=C(NCC[C@H]1CC[C@@H](NS(=O)(=O)c2cccc(F)c2)[C@H](CO)O1)c1cnccn1 | / | / | / | / | 3
c1csc(-c2ccc3ccccc3n2)c1 | 25 | 11 | 1 | -4 | -2
O=C1NC(=NCc2ccccc2)S/C1=C\c1ccccc1 | -2 | 43* | 1 | 0 | -2
CN=C1c2cc3c(Br)c(OC)ccc3n2CCN1C | 0 | 32* | -1 | 0 | 0
Cn1c(=O)c2cc(NC(=S)NC3CCCCC3)ccc2n1Cc1ccc(Cl)cc1 | 24 | 3 | / | 17* | 1
O=C(CN1C(=O)/C(=C/c2ccco2)SC1=S)Nc1ccc(O)c(C(=O)O)c1 | 5 | 12 | -1 | 36* | 1
COc1ccc(/C=C(\NC(=O)c2ccccc2)C(=O)N/N=C/c2ccncc2)cc1 | 0 | 49* | 3 | -3 | 1
O=C(CSc1nc2ccc([N+](=O)[O-])cc2s1)NC1CCS(=O)(=O)C1 (configuration not stated) | 1 | 10 | 0 | -2 | /
O=c1cc(-c2ccc(O)cc2)oc2ccc(O)cc12 | 4 | 37* | 3 | -1 | /
C[C@H]1CN([C@@H](C)CO)C(=O)c2cc(NS(=O)(=O)c3ccccc3)ccc2O[C@@H]1CN(C)Cc1ccc(-c2ccccc2)cc1 | / | / | / | / | 2
COCC(=O)N(C)C[C@@H]1Oc2cc(C3=CCCC3)ccc2S(=O)(=O)N([C@H](C)CO)C[C@@H]1C | / | / | / | / | -2
COc1ccc(-c2cc(C(=O)N(C)CC(=O)Nc3cccc(F)c3)c3ccccc3n2)cc1OC | 2 | 12 | / | -4 | 0
COc1ccc(NC(=O)Nc2ccc3c(c2)CC(=O)N([C@@H](C)CO)C[C@@H](C)[C@H](CN(C)S(=O)(=O)c2c(C)noc2C)O3)cc1 | / | / | / | / | 0
S=C(NN=Cc1ccc2c(c1)OCO2)NN=Cc1ccc2c(c1)OCO2 | 1 | 62* | / | -1 | -2
Cc1cccc(C)c1-n1c(C)cc(/C=C2\NC(=O)NC2=O)c1C | 4 | 33* | 10 | 1 | -2
COc1ccc(C2=CC3=C(Br)C(=O)C(C)(OC(=O)C4CCCC4)C(=O)C3=CO2)cc1 (configuration not stated) | -1 | 17 | / | 11* | 0
O=C(N/C(=C/c1cccc([N+](=O)[O-])c1)C(=O)N1CCCCCC1)c1ccco1 | -2 | 16 | -1 | -1 | 3
C[C@H](CO)N1C[C@H](C)[C@H](CN(C)S(=O)(=O)c2ccccc2)Oc2ccc(NS(=O)(=O)c3ccc(F)cc3)cc2C1=O | / | / | / | / | -4
COCC(=O)Nc1ccc2c(c1)[C@H]1C[C@@H](CC(=O)NCc3ccncc3)O[C@H](CO)[C@H]1O2 | / | / | / | / | 0
CCCNC(=O)Nc1ccc2c(c1)C(=O)N(C)C[C@H](OC)[C@H](C)CN(Cc1cncnc1)[C@@H](C)CO2 | / | / | / | / | 2
Cc1ccc(/C=C2/SC(=S)N(CCCC(=O)Nc3cc([N+](=O)[O-])ccc3O)C2=O)cc1 | -2 | -7 | 0 | -2 | 0
CC(=O)c1ccc(N2CCN(C(=O)CCCn3c(=O)[nH]c4ccc(Br)cc4c3=O)CC2)cc1 | -2 | 32* | 0 | -4 | /
CCc1cccc(CC)c1N(COC)C(=O)Cn1c(CO)nc2ccccc21 | -3 | 0 | 1 | -3 | /
COc1ccc(OC)c(/C=N/NC(=O)c2cc3c(OC)c(OC)ccc3[nH]2)c1 | 1 | 35* | 2 | -2 | /
COC(=O)Cn1c(=NC(=O)c2ccc(S(=O)(=O)N3CCOCC3)cc2)sc2cc(S(N)(=O)=O)ccc21 | 2 | 32* | -1 | -7 | 0
C[C@@H]1CN([C@H](C)CO)C(=O)Cc2cc(NC(=O)NC3CCCCC3)ccc2O[C@@H]1CN(C)C(=O)Nc1ccccc1 | / | / | / | / | 0
